Our source for the Inhibition values is ChEMBL document CHEMBL1157539, “Thousands of chemical starting points for antimalarial lead identification” (Nature, 2010).

In the assay the test system is Plasmodium falciparum. Briefly: GSK_TCMDC: Inhibition of Plasmodium falciparum Dd2 in whole red blood cells, using parasite LDH activity as an index of growth. Test compounds present at 2uM. In kind it is functional.
A word on the Inhibition: it is how much of the control response was suppressed. A high value points to a response far below the control. For the compound `CCN(CC)CCNc1ccnc2[nH]c3ccc([N+](=O)[O-])cc3c12`, the Inhibition was 76%. As for `CN1CCN(c2cc3c(cc2Cl)CCN3C(=O)Cc2ccc(NC(=O)Nc3cccc4ccccc34)cc2)CC1`, the Inhibition is on record as 18%. Consider `Cc1c(Cn2nc(Cl)c(N3CCNCC3)cc2=O)cccc1NC(=O)Nc1ccc(-c2ccccc2)cc1.O=C(O)C(F)(F)F`, for which the Inhibition turned out to be 29%.

The compound `COCCNCc1cccc(-c2ccc3c(Nc4ccc(Oc5ccccc5)cc4)ccnc3c2)c1` returned an Inhibition of 99%. The value for `Cc1cccc2nc(-c3ccc(-c4cccc(CNCCCN5CCCC5=O)c4)s3)[nH]c12.O=C(O)C(F)(F)F` was 26%; that for `COc1c(C2CCN(CCCCNC(=O)c3ccc(-c4ccc(NC(=O)C(F)(F)F)cc4)cc3)CC2)ccc2c1CCCC2` was 33%; that for `O=C(n1c(-c2cc3ccccc3n2C(=O)C(F)(F)F)cc2ccccc21)C(F)(F)F` was 80%. Turning to `O=C(NCCCCCN1CCC(c2c[nH]c3ccccc23)CC1)Nc1ccc(Cl)cc1Cl`, the Inhibition is listed as 15%.

Take `CCOc1ccc(OCC(=O)Nc2nc(-c3ccc(OC)cc3)c(C)s2)cc1`: the Inhibition was found to be 98%.

`COc1cccc(CN2CCC3(CC2)CN(C(=O)Nc2ccc(Cl)c(Cl)c2)C3)c1` returned an Inhibition of 2%.

`COc1cc2nc(N3CCC(CNC(=O)c4ccc(-c5ccc(C#N)cc5)cc4)CC3)nc(N)c2cc1OC` came in with an Inhibition of 99%. Turning to `O=C(/C=C/c1ccc(Cl)c(Cl)c1)NCCCCCN1CCC(NC(=O)Nc2ccccc2F)CC1`, the Inhibition was 25%. `O=C(Nc1cccc(-c2ccc(-c3nc4cc(F)ccc4[nH]3)cc2)c1)c1csnn1` displayed an Inhibition of 31%. On to `COc1cc2nc(Nc3ccc(Oc4ccccc4)cc3)nc(Nc3ccc(Oc4ccccc4)cc3)c2cc1OC`, for which the Inhibition is 45%. `CCN(CC)CCOc1cc2c(cc1Br)-c1cc(Br)c(OCCN(CC)CC)cc1C2=NO.Cl` came in with an Inhibition of 98%. Consider `Cl.c1ccc(Oc2ccc(Nc3ccnc(Nc4ccc5cn[nH]c5c4)n3)cc2)cc1`, for which the Inhibition was 33%. `O=C(NCc1ccc(Cl)cc1)c1ccc(CN2CCCN(CC3CCCCC3)CC2)cc1.O=C(O)C(F)(F)F`: the Inhibition is 5%.

`CN(/N=C/C=C/c1ccc(Cl)cc1)c1nc(NCCc2ccc(O)cc2)nc(N2CCNCC2)n1` gave an Inhibition of 69%. Compound `O=C(Nc1ccc(C(=O)OCC2CCCCC2)cc1)N[C@@H](Cc1ccc(O)cc1)C(=O)NC1CCN(Cc2ccc(O)cc2)C1.O=C(O)C(F)(F)F` (some centres undefined) gave an Inhibition of 0%. `CC(C)NCc1cccc(-c2ccc(NC(=O)c3ccc(F)cc3)cc2)c1.O=C(O)C(F)(F)F` registered an Inhibition of 3%. As for `O=C(CN1CCN(C(C(=O)Nc2cc(C(F)(F)F)ccc2Cl)c2ccccc2)CC1)NC1CC1` (centres undefined), the Inhibition was 93%.

For the compound `CN(C)CCOc1ccc(-c2cc(-c3ccnc(N)n3)c(-c3ccc(Cl)c(O)c3)o2)cc1`, the Inhibition is recorded as 91%.

Compound `CNC(=O)c1cncc(/C=C/c2ccccc2S(N)(=O)=O)c1` came in with an Inhibition of 77%. Turning to `Cc1cccc2nc(-c3ccc(-c4ccc(CN5CCCC(N)C5)cc4)cc3)[nH]c12.O=C(O)C(F)(F)F` (centres undefined), the Inhibition was 100%.

`COc1ccccc1COc1c(C)nc(N)nc1N.Cl`: the Inhibition is 1%. As to `COCCN1CCC(N(Cc2ccc(-c3ccc(C(F)(F)F)cc3)cc2)C(=O)Cn2c(CCc3cccc(F)c3F)cc(=O)c3c2CCC3)CC1.O=C(O)C(O)C(O)C(=O)O`, the Inhibition is listed as 48%. As for `CN(CCc1ccccn1)Cc1ccc(-c2ccc(-c3nc4ccccc4[nH]3)s2)cc1`, the Inhibition was 48%. `Brc1ccsc1-c1nc(NCCC(c2ccccc2)c2ccccc2)no1`: the Inhibition is reported as 81%. Compound `CC(C)CNC(=O)CN1C(=O)C(c2ccccc2)(c2ccccc2)N=C1N` displayed an Inhibition of 46%. `O=C(/C=C/c1ccc(Cl)c(Cl)c1)N1CCC(CCCN2CCC(c3c[nH]c4ccccc34)CC2)CC1` came in with an Inhibition of 45%. `Nc1nccc2ccc(-c3cccc(O)c3)cc12`: the Inhibition amounted to 71%. The compound `COc1cccc(C(=O)Nc2ccc(Oc3ccc(Cl)cc3)cc2)c1` returned an Inhibition of 0%. The result for `NC1=NC(c2ccccc2)(c2ccccc2)C(=O)N1CC1CCC1.O=CO` reads 74%; that for `O=C(O)C(F)(F)F.O=C1CCCN1CCCNCc1ccc(-c2ccc(-c3nc4cc(C(F)(F)F)ccc4[nH]3)s2)cc1`, 96%; that for `COc1cc(F)c2nccc([C@@H](O)CN3CCC(NCc4ccc5c(n4)NC(=O)CS5)C(F)C3)c2c1.Cl` (some centres undefined), 80%. `CC(C)Cc1cn(-c2nc(C(=N)N)cs2)c2cc(Cl)ccc12` returned an Inhibition of 98%. For the compound `Cn1nc(C(=O)N2CCC(c3[nH]ncc3Cc3ccccc3)CC2)c2ccccc2c1=O`, the Inhibition is 95%.

Compound `N#Cc1ccccc1N1CCN(C2CCC(NC(=O)c3n[nH]c4cc(C(F)(F)F)ccc34)CC2)CC1` (centres undefined) displayed an Inhibition of 34%. Compound `Cn1ccnc1CNC(=O)c1ccc(-c2cccc(-c3nc4cc(F)ccc4[nH]3)c2)cc1` came in with an Inhibition of 8%.
